Out of some 16,000 compounds screened, about 5,100 (32%) were called active. Not shown: some 25% with an inconclusive outcome. Calls follow the shape of the dose curve; as a rule, active = well fitted curve in the direction sought with a large enough effect; inconclusive = small, poorly fitted or top-dose-only effect, or effect the other way; inactive = no such curve, though single readings can be large or run the other way. The list shows a part of the results.
% is scaled to controls: 0 for no effect and ±100 for the full control effect.

For this assay, the target named is Cytochrome P450 3A4 (Homo sapiens) (UniProt P08684). Briefly: Cytochrome panel assay with activity outcomes. The conditions noted are these: recombinant CYP, pro-luciferin dealkylation, luminescence, p450-cyp3a4; series mostly up to 57.1 µM.
Sequence of Cytochrome P450 3A4 (Homo sapiens) (P08684 whole entry, looked up): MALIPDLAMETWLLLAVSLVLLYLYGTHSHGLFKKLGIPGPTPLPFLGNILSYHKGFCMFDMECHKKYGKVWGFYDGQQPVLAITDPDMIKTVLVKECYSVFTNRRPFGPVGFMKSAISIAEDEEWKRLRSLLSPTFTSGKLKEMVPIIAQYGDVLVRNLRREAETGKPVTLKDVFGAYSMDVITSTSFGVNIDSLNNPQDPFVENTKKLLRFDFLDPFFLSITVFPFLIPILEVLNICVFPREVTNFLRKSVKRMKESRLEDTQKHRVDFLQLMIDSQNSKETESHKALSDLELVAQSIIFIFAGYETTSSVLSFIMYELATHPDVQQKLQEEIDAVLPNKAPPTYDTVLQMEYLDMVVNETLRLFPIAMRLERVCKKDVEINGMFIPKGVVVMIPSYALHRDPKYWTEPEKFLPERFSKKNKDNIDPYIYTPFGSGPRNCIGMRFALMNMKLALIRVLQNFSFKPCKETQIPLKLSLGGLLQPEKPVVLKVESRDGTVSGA
By AC50 is commonly meant the concentration at which the activity in the assay is half-maximal. `CCNC(=S)NNC(=O)Cc1ccccc1`: the AC50 result is “inactive”.

Consider `CCN[C@@H]1C[C@H](C)S(=O)(=O)c2sc(S(N)(=O)=O)cc21`, for which the AC50 result was “inactive”. In the case of `CC1(C)OC(=O)NC1=O`, the AC50 result was “inactive”. Turning to `CCn1c(C)cc(/C=C2\NC(=O)N(Cc3ccc(Cl)cc3)C2=O)c1C`, the half-maximal activity concentration (AC50) was 1.58 µM (active). For `Cc1ccc(Nc2nc(Cl)nc(N(C)C#N)n2)cc1`, the AC50 was 11.2 µM (active).

Regarding `O=C(O)c1ccc(/C=N\N=C2c3ccccc3-c3ccccc32)cc1`, the activity, negative = inhibition is -15.1% [at 11.4 µM] (inactive). With `CCCCNC(=O)CCC(=O)Nc1ccc2nc(N3CCOCC3)cc(C)c2c1`, the AC50 is 5.01 µM (active). Take `Cc1noc(C)c1-c1cncnc1NCc1ccccc1`: the AC50 was 2 µM (active). Turning to `C/C(CC(=O)Nc1cc(Cl)ccc1Cl)=N\NC(N)=S`, the AC50 is 14.1 µM (active). As for `O=C1C(=O)c2ccccc2C(O)=C1C1CCC(c2ccc(Cl)cc2)CC1` (centres undefined), the AC50 entry is “inactive”.

On to `CN(CC(=O)N1CCN(c2ccccc2)CC1)S(=O)(=O)c1cnc[nH]1`, for which the AC50 is 11.2 µM (active). With `CCSc1nc2nc(C)cc(C)n2n1`, the AC50 entry is “inactive”. For `Nc1nc(N)c(CCCCc2ccccc2)c(N)n1`, the activity, negative = inhibition was 5.2% [at 11.4 µM] (inactive). Regarding `NC(=O)CNC(=O)[C@@H]1CC2(CC(c3cccc([N+](=O)[O-])c3)=NO2)CN1C(=O)c1ccccc1` (some centres undefined), the activity, negative = inhibition was 8.44% [at 2.29 µM] (inactive). Regarding `Cc1cc(OC(=O)c2ccc(Cl)cc2)cc(=O)n1C`, the AC50 entry was “inactive”. On to `CN(C)c1ccc2nc3c(C(=O)O)cc(=O)c(O)c-3oc2c1`, for which the activity, negative = inhibition was -10.3% [at 11.4 µM] (inactive).

In the case of `CCOC(=O)C1C(=O)NC(C)C1c1ccccc1` (centres undefined), the activity, negative = inhibition was 1.56% [at 2.29 µM] (inactive). As for `O=C(c1ccccc1Nc1ccc(SC(F)F)cc1)N1CCCCC1`, the AC50 is 14.1 µM (active). For `COc1ccc2[nH]cc(CCNc3ncnc4ccc(-c5c(C)noc5C)cc34)c2c1`, the AC50 is 3.16 µM (active).

With `CCOC(=O)c1sc2nc3c(cc2c1N)COC(C)(CC)C3` (centres undefined), the activity, negative = inhibition is 1.93% [at 11.4 µM] (inactive). Take `Cc1ccc2nc(N/N=C/c3ccccc3C#N)nc(-c3ccccc3)c2c1`: the AC50 is 7.94 µM (active). For the compound `CCc1ccc(N(C(=O)c2snc(C(N)=O)c2N)C(C(=O)NCCC(C)C)c2c[nH]c3ccccc23)cc1` (centres undefined), the concentration at half-maximal activity (AC50) was 3.98 µM (active). Regarding `Cc1cccc(C)c1NC(=O)/C(C#N)=C/c1cccs1`, the concentration at half-maximal activity (AC50) is 20 µM (active). As to `N=C(N)SCCCN`, the activity, negative = inhibition is -9.75% [at 11.4 µM] (inactive). Take `Cc1cccc(N/C(N)=N/c2nc(C)cc(C)n2)c1`: the AC50 result is “inactive”. Consider `COC(=O)C(C)Sc1ccc2nnc(-c3ccc(F)cc3)n2n1` (centres undefined), for which the AC50 result is “inactive”.

On to `COC(=O)[C@@]1(Cc2ccc(OC)cc2)[C@H]2c3cc(C(=O)N4CCCC4)n(Cc4cc(F)cc5c4OCOC5)c3C[C@H]2CN1C(=O)c1ccccc1`, for which the AC50 is 2.51 µM (active). `O=C(CCCn1cnc([N+](=O)[O-])n1)Nc1ccc(Cl)c(Cl)c1`: the AC50 is 14.1 µM (active). With `CCN1CCN(C(=O)N[C@H](C(=O)N[C@@H]2C(=O)N3C(C(=O)O)=C(CSc4nnnn4C)CS[C@@H]23)c2ccc(O)cc2)C(=O)C1=O`, the AC50 entry is “inactive”. Still for that read-out and setting: as for `COc1ccc2nc(N3CCCC(C(=O)NCCCN4CCN(C)CC4)C3)sc2c1` (centres undefined), the entry is “inactive”; as for `COc1cccc2cc(C(=O)CC3(O)C(=O)N(Cc4ccccc4)c4ccccc43)c(=O)oc12` (centres undefined), 7.08 µM (active). On the same count and under the same terms, as for `CCOC(=O)c1cnc2c(cnn2C)c1NCCCN(C)C`, the entry is “inactive”; as for `CCN(CC)CCNC(=O)c1ccc(Cl)c(S(=O)(=O)Nc2ccccc2OC)c1`, 14.1 µM (active); as for `COc1ccccc1-c1nnc(NC(C)=O)s1`, “inactive”. For the compound `COc1ccc(Nc2ncc3c(n2)CC(c2ccc(C)cc2)CC3=O)cc1` (centres undefined), the AC50 is 8.91 µM (active).

Regarding `CCC/C=C(\CCC)C(NS(=O)(=O)c1ccc(Cl)cc1)c1ccccc1` (centres undefined), the AC50 is 7.94 µM (active). Regarding `CC(=O)OC[C@@H]1O[C@H](C/C=N\O[C@@H](C)c2cc(-c3c(C)cc(C)cc3C)no2)C=C[C@@H]1OC(C)=O`, the AC50 is 3.16 µM (active).

Consider `Clc1ccccc1C(Nc1ncccn1)Nc1ncccn1`, for which the activity, negative = inhibition is 4.33% [at 11.4 µM] (inactive). On to `COC(=O)[C@@]1(Cc2ccc(OC)cc2)[C@H]2c3cc(C(=O)N4CCCC4)n(CCc4c[nH]c5cc(F)ccc45)c3C[C@H]2CN1C(=O)c1ccccc1`, for which the AC50 is 1.26 µM (active). Still for that read-out and setting: next, `O=C(NCCCN1CCN(Cc2ccccc2)CC1)C1CCN(S(=O)(=O)N2CCCC2)CC1`: “inactive”. As to `NC(N)=Nc1nc(CCN2C(=O)c3ccccc3C2=O)cs1`, the AC50 entry was “inactive”.

For `CC(=O)c1cccc(NC(=O)c2csc(-n3nc(C)cc3C(F)(F)F)n2)c1`, the AC50 is 10 µM (active). For `O=C(/C=C/c1ccccc1)NC(NC(=S)Nc1ccc(Cl)cc1)C(Cl)(Cl)Cl` (centres undefined), the AC50 is 4.47 µM (active). On to `N[C@H](C(=O)O)[C@@H]1C[C@@H]1C(=O)O`, for which the AC50 result is “inactive”. `O=C(NCCN1CCOCC1)c1csc2c1CCCCC2`: the activity, negative = inhibition is -7.18% [at 2.29 µM] (inactive).

As to `CCOC(=S)SCC(=O)O`, the activity, negative = inhibition was -14.7% [at 11.4 µM] (inactive). With `Cc1cc(C)n(CC(=O)N/N=C/c2ccco2)n1`, the AC50 result is “inactive”. `CCN1CCCC1CNC(=O)CSCc1nc(-c2ccccc2C)oc1C` (centres undefined): the AC50 was 6.31 µM (active).

As to `CC(=O)c1cn(CC(=O)Nc2c(C)cccc2C)c2ccccc12`, the AC50 is 11.2 µM (active).

For the compound `CN1CCN(c2cc(-c3ccccc3C(F)(F)F)ncn2)CC1`, the AC50 entry is “inactive”. For `CC(OC(=O)Cn1c(C(F)(F)F)nc2ccccc21)C(N)=O` (centres undefined), the AC50 result is “inactive”. Take `O=C1O[C@H](CN2CCOCC2)CN1/N=C\c1ccc([N+](=O)[O-])o1`: the AC50 result is “inactive”. As for `Cc1nn2c([nH]c(=O)c3ccccc32)c1C=O`, the AC50 result was “inactive”. Consider `COc1ccc(-n2c(=O)c(CCc3ccccc3)nc3cnc(N4CCOCC4)nc32)cc1`, for which the AC50 was 12.6 µM (active). On the same count and under the same terms, next, `OCCN1CCN(C(=S)c2ccc(Br)cc2)CC1`: “inactive”.

With `CCn1cc(C(=O)O)c(=O)c2cnc(N3CCCC3)nc21`, the AC50 result is “inactive”.

As to `CCOc1ccc(-n2c(C)nc3cc(C(=O)NCc4ccco4)ccc32)cc1`, the AC50 result was “inactive”. As to `C=CCn1c(SCC(=O)N2CC(=O)Nc3ccccc32)nc2scc(-c3ccccc3)c2c1=O`, the AC50 was 2.82 µM (active). Regarding `COC(=O)COc1ccsc1C(=O)OC`, the AC50 result was “inactive”. As for `CCNC(=S)NNC(=O)c1cccc(Br)c1`, the AC50 entry is “inactive”. The same measure, in the same setting: next, `C/C(CCN1CCCCc2nc(C)c(C)cc21)=N\O[C@@H](C)c1cc(-c2c(C)cc(C)cc2C)no1`: 3.98 µM (active). Turning to `c1ccc(C(CCN2CC3CCC(CC3)C2)c2ccccc2)cc1`, the activity, negative = inhibition was -1.84% [at 11.4 µM] (inactive). `COC(=O)c1cc(C#N)c(NCc2ccc(Cl)cc2Cl)nc1C`: the AC50 result was “inactive”. As for `COc1cccc(/C(O)=C2/C(=O)C(=O)N(Cc3cccnc3)C2c2ccco2)c1` (centres undefined), the AC50 was 14.1 µM (active). `CCC(CC)C(=O)Nc1cccc(/C(C)=N\NC(=O)c2ccc(C)s2)c1`: the AC50 was 7.94 µM (active). Regarding `COc1ccccc1-c1cc(Nc2ccc(F)cc2)ncn1`, the AC50 entry was “inactive”. Consider `Clc1ccc(CSc2ncnc3c2ncn3[C@@H]2CCCCO2)cc1`, for which the activity, negative = inhibition is 11.8% [at 11.4 µM] (inactive).

Take `Cn1c(=O)c2cc(S(=O)(=O)NCCC(=O)NCCc3ccc(Cl)cc3)ccc2n(C)c1=O`: the AC50 is 12.6 µM (active). As for `CC(CP(=O)(O)O)NC(=O)Cc1ccccc1` (centres undefined), the AC50 result was “inactive”. As to `COC(=O)c1cc(OC)c(OC)cc1NC(=S)N1CCCCC1`, the AC50 was 3.98 µM (active). For `Nc1ccc(Sc2cnn(-c3ccccc3)c(=O)c2Cl)cc1`, the AC50 is 8.91 µM (active). On to `O=C(N/N=C/c1ccc2cccc(OCc3ccccc3)c2n1)c1ccc(Br)cc1`, for which the activity, negative = inhibition was -19% [at 2.29 µM] (inactive).

With `CCN(Cc1ccccc1)Cc1cccc([N+](=O)[O-])c1`, the AC50 entry is “inactive”. `CC(=O)NNC(=O)CCC(=O)Nc1ccccc1`: the activity, negative = inhibition was 6.14% [at 2.29 µM] (inactive). `N[C@@]1(C(=O)O)CN[C@H](C(=O)O)C1`: the AC50 result was “inactive”.

On to `Nc1ccccc1Nc1ccccc1`, for which the activity, negative = inhibition was -23.8% [at 11.4 µM] (inactive). Turning to `O=C(O)c1ccccc1C(=O)Nc1nccs1`, the AC50 entry was “inactive”.

Turning to `CC(=O)N(/N=C1\Sc2ccccc2C1=O)c1ccccc1`, the AC50 result is “inactive”. For `COc1cc(CN2CCN(C(=O)CC(C)C)CC2)cc(OC)c1OC`, the AC50 entry is “inactive”.

Regarding `CCNC(=O)CC1C(=O)N(c2ccc(F)cc2)C(=O)N1CCc1ccc(OC)cc1` (centres undefined), the AC50 is 7.08 µM (active). Turning to `COc1ccccc1NC(=O)c1nn(-c2cccc(C(F)(F)F)c2)ccc1=O`, the AC50 is 20 µM (active). `CC1(C)Cc2c(sc3c2C(=O)N(c2ccccc2)C2=NCCN23)CS1`: the AC50 entry is “inactive”.

Regarding `COc1ccccc1-n1c(SCC(=O)N2CCCC2)nc2cccnc21`, the AC50 was 15.8 µM (active). As to `COc1ccc(-c2ccc(N)[n+](CCCC(=O)O)n2)cc1`, the AC50 result is “inactive”. As for `CCc1nnc(NS(=O)(=O)c2ccc(N=Cc3c(C)[nH]n(-c4ccc(C)cc4)c3=O)cc2)s1`, the AC50 was 22.4 µM (active). Turning to `CCC[C@@H]1C[C@@]1(CCC)C(NC(=O)c1ccco1)c1ccc(Cl)cc1` (some centres undefined), the AC50 is 12.6 µM (active). With `CN(C)c1ccc(-c2nccc(Nc3ccc(F)cc3)n2)cc1`, the AC50 was 12.6 µM (active). In the case of `CSc1nsc(SC)c1NC(=O)Nc1ccccn1`, the AC50 result is “inactive”. As to `CCC(C)NC(=O)CCS(=O)(=O)c1ccc(Br)s1` (centres undefined), the AC50 is 0.891 µM (active). Regarding `CC1CCN(C(=O)C2CCN(S(=O)(=O)c3cccc4nonc34)CC2)CC1`, the AC50 result was “inactive”. The same measure, in the same setting: next, `CC(=O)c1c(O)cc(=O)n(-c2ccccc2)c1-c1ccc(C)cc1`: “inactive”. Regarding `COc1cccc(-c2ccc3ncnc(N4CCN(C)CC4)c3c2)c1`, the AC50 is 15.8 µM (active). `Nc1nc(C(=O)O)c(N=Nc2ccccc2)c(=O)[nH]1`: the activity, negative = inhibition was -12.5% [at 11.4 µM] (inactive). Turning to `O=C(NCCc1ccc(O)cc1)c1ccc(Cl)cc1`, the activity, negative = inhibition was 1.62% [at 2.29 µM] (inactive). For the compound `N[C@H](Cn1ccc(=O)n(Cc2ccccc2C(=O)O)c1=O)C(=O)O`, the AC50 entry was “inactive”.

On to `COc1ccc(S(=O)(=O)N2CCN(CC(=O)Nc3cc(OC)cc(OC)c3)CC2)cc1`, for which the AC50 was 3.98 µM (active). As to `O=C1c2cccc3c(Nc4ccccc4Cl)c([N+](=O)[O-])cc(c23)C(=O)N1CCO`, the AC50 was 14.1 µM (active). For the compound `C/C(=N/S(=O)(=O)c1ccc(Cl)c(Cl)c1)OCC(C)(C)C`, the activity, negative = inhibition was -5.85% [at 11.4 µM] (inactive). Regarding `Cc1ccc(C(=O)NNC(=O)CSc2nnc3c(n2)[nH]c2ccc(F)cc23)cc1`, the AC50 was 1.58 µM (active).
